Shown are actives, neighbours in structure and some others; about 3.5% of the full set was active somewhere.
Kir21 block – inhibitors of mouse Kir2.1 inward-rectifier potassium channel; HEK293-Kir2.1, FluxOR thallium flux fluorescence; hits give low values; hit rate 0.85% among 310,000; B-score at 10 µM;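 active = fluorescence ratio B-score at or below minus 3 SD of library scores, with starting-brightness B-score within 2 SD, cut at about -4.2 in these data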;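 note: channel flux triggered by added potassium and thallium sulfate stimulus; B-score of peak minus minimum fluorescence over baseline after thallium stimulus; more negative B-score means stronger Kir2.1 block with less thallium influx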
ANO1 block – blocks the mouse calcium-activated chloride channel TMEM16A | Q8BHY3 | normalized B-score (activity score, 25-100; higher = stronger inhibition) at 10 µM | hit rate 1.2% among 310,000 | HEK293 TMEM16A/YFP iodide influx fluorescence, ionomycin | AID 588511;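 active = ratio plate-corrected score three or more library SD toward inhibition, starting fluorescence score within five deviations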;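 note: score derived from kinetic fluorescence span divided by baseline fluorescence per well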
KCNK3 block – human KCNK3 channel inhibition, primary screen; O14649; CHO-KCNK3 thallium flux, FluxOR fluorescence; hits give low values; B-score at 10 µM; hit rate 0.84% among 340,000; AID 602410;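 active = B-score under library mean minus 4 SD, starting fluorescence ratio at most library mean plus 5 SD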;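 note: more negative B-score means stronger inhibition of thallium flux through KCNK3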
KCNK9 block – inhibitors of human KCNK9 two-pore domain potassium channel | Q9NPC2 | hit rate 1.2% among 310,000 | HEK293 KCNK9, FluxOR thallium flux fluorescence; hits give low values | B-score at 10 µM | AID 488922;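 active = ratio B-score over 3 SD below the library mean, with starting fluorescence within 5 SD of its mean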;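 note: negative B-score means less thallium flux so channel inhibition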
Target sequence (Q9NPC2 whole entry, looked up, the tested form may be a part): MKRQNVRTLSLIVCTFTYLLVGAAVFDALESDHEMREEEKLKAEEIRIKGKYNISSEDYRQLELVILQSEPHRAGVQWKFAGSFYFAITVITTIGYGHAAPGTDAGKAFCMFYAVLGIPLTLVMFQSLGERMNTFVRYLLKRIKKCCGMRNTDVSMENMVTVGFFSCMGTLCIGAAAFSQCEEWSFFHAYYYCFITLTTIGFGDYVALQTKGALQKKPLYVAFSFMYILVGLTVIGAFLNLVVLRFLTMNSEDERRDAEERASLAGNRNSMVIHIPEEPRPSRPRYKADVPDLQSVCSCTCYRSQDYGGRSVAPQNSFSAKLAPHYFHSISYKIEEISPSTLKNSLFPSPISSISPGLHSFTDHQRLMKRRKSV
TMEM16A act – activators or potentiators of mouse TMEM16A chloride channel; Q8BHY3; HEK293 TMEM16A/YFP-H148Q/I152L, iodide quench fluorescence; hits give low values; B-score at 10 µM; hit rate 0.3% among 340,000;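 active = fluorescence-ratio B-score plate-corrected deviation score at least 3 library SD below zero, with starting fluorescence score within 5 deviations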;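 note: channel opened by trigger with iodide after compound preincubation; score built on the fluorescence ratio of max minus min over baseline; more negative score means more quench and so TMEM16A activation or potentiation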
KCNK3 confirm – confirmation of human KCNK3 two-pore domain potassium channel inhibitors. shares compounds with KCNK3 block. CHO-KCNK3 thallium flux, FluxOR fluorescence; 0% buffer, 100% carvedilol maximal block. ratio percent of control, % at 10 µM. hit rate 99% among 2,400. AID 651638;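 active = ratio percent of control, averaged over triplicates, above buffer control mean plus 5 SD, cut at about 64% in these data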;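 note: ratio is the fluorescence rise from min to max over baseline after thallium stimulus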
KCNK3 noninduced – activity in cells without induced KCNK3 expression; shares compounds with KCNK3 block; thallium flux ratio (lower = more inhibition) at 10 µM; non-induced KCNK3 parental cells, FluxOR thallium flux; hits give low values; hit rate 40% among 2,400;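 active = thallium flux ratio, averaged over three wells, more than 5 SD below the buffer control mean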;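 note: host cells are CHO cells without KCNK3 induction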
Large screens that a line does not name were inactive (follow-up assays come after a bar, where shown).

Cc1ccc(OCC(=O)Nc2oc(-c3ccccc3)c(-c3ccccc3)c2C#N)cc1	none
CCCCOc1ccc(-c2nnn(C(C)(C)C(=O)OC)n2)cc1	KCNK3 block -11, KCNK9 block -6.6 | KCNK3 confirm 96 | KCNK3 noninduced inactive
Cc1ccc(-c2nc(NCCCO)c3ccccc3n2)cc1	none
Cc1ccc(NC(=O)CSc2ccc3nnc(CCNC(=O)c4ccccc4)n3n2)c(C)c1	none
CC(=O)Oc1c(I)cc(I)cc1C(=O)Nc1ccc(Cl)cc1	ANO1 block 100, KCNK3 block -11 | KCNK3 confirm 123 | KCNK3 noninduced 0.13
O=C(c1ccc2c(c1)OCO2)C1CCCN(Cc2cccn2-c2cccnc2)C1 (stereo not drawn)	none
Clc1ccc(OCCCCCN2CCCC2)c(Br)c1	none
COC(=O)c1cc(S(=O)(=O)N(C)C2CCCCC2)c[nH]1	none
COC(=O)Cc1c[nH]c2cccc(OCC(O)CN(Cc3ccccc3)C(C)C)c12 (stereo not drawn)	KCNK3 block -8.9, KCNK9 block -7.9 | KCNK3 confirm 100 | KCNK3 noninduced inactive
Cc1ccc(NC(=O)CSc2nc(=O)n(CCN(C)C)c3c2CCCC3)cc1Cl	KCNK3 block -10 | KCNK3 confirm 68 | KCNK3 noninduced inactive
S=C(c1ccc(-c2cc(Cl)ccc2Cl)o1)N1CCOCC1	KCNK3 block -8.9 | KCNK3 confirm 126 | KCNK3 noninduced 0.14
COC(=O)c1ccc(NC(=S)NC2CCc3ccccc32)cc1 (stereo not drawn)	KCNK3 block -8.8 | KCNK3 confirm 93 | KCNK3 noninduced inactive
Nc1ccc2cc3[nH]c4cc(N)ccc4c3nc2c1	none (no result: Kir21 block, ANO1 block, KCNK9 block)
O=S(=O)(c1ccccc1)c1nc(NCc2ccccc2)sc1Cl	none
COc1ccc(OC)c(NC(=O)COC(=O)CCCN2C(=O)c3ccccc3C2=O)c1	none
CCOC(=O)C1CCCN(C(=O)c2ccc3c(c2)N(C)C(=O)/C(=C/c2ccccc2Cl)S3)C1 (stereo not drawn)	none
CCCN1C(=O)/C(=C/c2cc(C)n(C)c2C)SC1=Nc1ccc(OC)cc1	KCNK3 block -11 | KCNK3 confirm 101 | KCNK3 noninduced 0.15
Cc1nn2cnnc2c(C)c1Cc1ccc(Cl)cc1	none
NC(=O)CN(N=Nc1cccc([N+](=O)[O-])c1)c1cccc([N+](=O)[O-])c1	none
CC(=O)c1c(C)[nH]c(C(=O)Nc2ccc(C)c(S(=O)(=O)Nc3ccc(C)cc3C)c2)c1C	KCNK3 block -13, KCNK9 block -7.8 | KCNK3 confirm 137 | KCNK3 noninduced inactive
O=C(Nc1ccc2nc(C3CC3)n(Cc3ccc(F)cc3)c(=O)c2c1)c1ccco1	KCNK3 block -9.9 | KCNK3 confirm 89 | KCNK3 noninduced inactive
Cc1sc2nc(SCC(=O)c3cccs3)n(Cc3ccco3)c(=O)c2c1C	KCNK3 block -9.4 | KCNK3 confirm 106 | KCNK3 noninduced inactive
CCN(C(=O)COC(=O)CCc1ccccc1)c1ccccc1	KCNK3 block -9.5 | KCNK3 confirm 81 | KCNK3 noninduced inactive
Cc1ccc(-c2cc(C(=O)N/N=C/c3c(C)nn(-c4ccccc4)c3C)n[nH]2)s1	KCNK3 block -9.1 (no result: ANO1 block) | KCNK3 confirm 130 | KCNK3 noninduced 0.13
C/C(=N\Nc1nc(-c2ccccc2O)nc2ccccc12)c1ccccc1	none
CCN(CC)CCCN(C(=O)c1ccco1)c1nc(-c2ccc(C)cc2)cs1	none
COCCN(C(=O)c1csnn1)C(C(=O)NC1CCCCC1)c1ccccc1 (stereo not drawn)	none
CCc1ccc(N2C(=O)C(Cl)=C(N3CCCCCC3)C2=O)cc1	KCNK9 block -7.1 | KCNK3 confirm 117 | KCNK3 noninduced 0.15
Cc1ccccc1Cn1nc(C)c(NC(=O)c2sc3ccccc3c2Cl)c1C	KCNK3 block -9 | KCNK3 confirm 149 | KCNK3 noninduced 0.11
CCN(C(=O)COC(=O)CSc1cc(C)c2ccccc2n1)c1ccccc1	KCNK3 block -9.6 | KCNK3 confirm 97 | KCNK3 noninduced inactive
C=CCN1C(=O)C2(OCCCO2)c2cc(Cl)ccc21	none
Fc1ccc(NC(=S)Nc2cccnc2)cc1	none
COC(=O)c1cc(NC2c3ccccc3C(=O)N2c2cccnc2)cc(C(=O)OC)c1 (stereo not drawn)	KCNK3 block -9 | KCNK3 confirm 119 | KCNK3 noninduced 0.15
Cc1noc(C)c1S(=O)(=O)Nc1ccc(C(=O)N2CCc3ccccc3C2)cc1	KCNK3 block -9.1 | KCNK3 confirm 60 | KCNK3 noninduced inactive
CCOC(=O)c1c(C)[nH]c(C)c1C(=O)COC(=O)[C@@H](NC(=O)c1ccccc1OCC)C(C)C	KCNK3 block -9.1 | KCNK3 confirm 104 | KCNK3 noninduced inactive
O=C(/C=C/c1ccc(N2CCC(c3ccccc3)=N2)cc1)c1ccccc1	none (no result: KCNK3 block, TMEM16A act)
NNc1nc(Nc2ccccc2)nc(Nc2ccccc2)n1	none
CCCn1ncc(CN2CCN(Cc3ccc(C)o3)C(CCO)C2)c1C (stereo not drawn)	none
Cc1ccc(/C=C2/C(=O)ON=C2c2ccccc2)o1	Kir21 block -5.9, ANO1 block 25, KCNK3 block -10 | KCNK3 confirm 122 | KCNK3 noninduced inactive
CCN(CC(=O)Nc1c(C(=O)OC)[nH]c2ccc(Cl)cc12)c1ccc2c(c1)OCO2	KCNK3 block -9.2, KCNK9 block -7.2 | KCNK3 confirm 105 | KCNK3 noninduced 0.15
Cc1c(Cl)cccc1NC(=S)NCC1COc2ccccc2O1 (stereo not drawn)	KCNK3 block -8.9 | KCNK3 confirm 125 | KCNK3 noninduced 0.14
O=[N+]([O-])c1ccccc1OCCCn1cnc2ccccc21	none (no result: ANO1 block)
CCC1CN(C(=O)NCc2cccc(OC)c2)c2cc(Cl)ccc2O1 (stereo not drawn)	none
CCC(C)c1ccc(S(=O)(=O)N2CCN(CC(O)COCC3CCCO3)CC2)cc1 (stereo not drawn)	none (no result: Kir21 block, ANO1 block, KCNK9 block)
O=c1nc2ccccc2c2n1CC(CN1CCN(c3ccccc3F)CC1)N2 (stereo not drawn)	none
N#Cc1cccc(CN2CCCN(Cc3ccc(F)cc3)S2(=O)=O)c1	KCNK3 block -9.2 | KCNK3 confirm 94 | KCNK3 noninduced 0.15
O=C(Nc1ccccc1N1CCN(c2ccccc2)CC1)c1ccccc1F	KCNK3 block -9.7 | KCNK3 confirm 125 | KCNK3 noninduced 0.11
Nc1ccc(C(=O)N/N=C/c2sc(N3CCOCC3)nc2-c2ccccc2)cc1	none
O=C1Nc2ccccc2C12OCC(COc1ccc(Cl)cc1)O2 (stereo not drawn)	KCNK3 block -10 | KCNK3 confirm 108 | KCNK3 noninduced inactive
CCCN1CCc2c(sc(NC(=O)c3ccc(S(=O)(=O)N4CCN(C(=O)OCC)CC4)cc3)c2C(N)=O)C1	KCNK3 block -11 | KCNK3 confirm 125 | KCNK3 noninduced 0.093
COC(=O)c1ccc(CN(c2ccccn2)S(=O)(=O)c2ccccc2)cc1	none
COc1ccc(NC2c3ccccc3C(=O)N2c2cccnc2)cc1Cl (stereo not drawn)	KCNK3 block -10 | KCNK3 confirm 117 | KCNK3 noninduced inactive
Nc1nnc(-c2ccc(Cl)cc2Cl)s1	none

Source: PubChem BioAssay (Johns Hopkins Ion Channel Center)
